Results from the supplement of paper PMC10127200.
Counter-ions that a name gives are not always drawn.

Tests used:
Assay in all cases: Euclidean distance of Cell Painting phenotypic profile (signed KS, 77 features) to DMSO centroid (dimensionless distance); 5 or 10 uM (library dependent); higher = stronger phenotypic change vs DMSO (phenoactivity)
Conditions in all cases: 48 h
786-O = tested on: 786-O
Procedure, shortened: (§1)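 Phenoactivity is defined as the Euclidean distance from a compound profile to the median vehicle profile. Each profile comprised 77 Harmony features, scored as signed Kolmogorov-Smirnov statistics versus same-plate vehicle wells, then plate-position corrected, correlation-weighted and replicate-averaged at the top dose. Five cancer lines and one healthy fibroblast line were exposed to library compounds for 48 h at 10 or 5 uM (0.1% DMSO final).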

A549 = tested on: A549
Procedure, shortened: as §1

DU145 = tested on: DU145
Procedure, shortened: as §1

FB = tested on: FB
Procedure, shortened: as §1

HEPG2 = tested on: HEPG2
Procedure, shortened: as §1

OVCAR4 = tested on: OVCAR4
Procedure, shortened: as §1

| Structure (SMILES) | Euclidean distance (786-O) | Euclidean distance (A549) | Euclidean distance (DU145) | Euclidean distance (FB) | Euclidean distance (HEPG2) | Euclidean distance (OVCAR4) |
| --- | --- | --- | --- | --- | --- | --- |
| C=CC(=O)N1CCC[C@@H](n2nc(-c3ccc(Oc4ccccc4)cc3)c3c(N)ncnc32)C1 | 1.76 | 2.16 | 2.61 | 2.35 | 1.42 | 2.38 |
| Cc1ccc(C(=O)Nc2ccc(Oc3cc4cnn(C)c4cc3-c3cn[nH]c3)c(F)c2)c(=O)n1-c1ccc(F)cc1 | 1.83 | 1.59 | 1.22 | 3.01 | 2.28 | 1.67 |
| Cc1cc(Nc2ncnc3ccc(NC4=NC(C)(C)CO4)cc23)ccc1Oc1ccn2ncnc2c1 [Irbinitinib (ARRY-380. ONT-380)] | 1.56 | 1.62 | 1.3 | 1.15 | 1.12 | 1.29 |
| Cc1nc2cccc(N)c2c(=O)n1C1CCC(=O)NC1=O (stereo not drawn) [Avadomide(CC-122)] | 0.872 | 1.22 | 1.16 | 1.02 | 0.382 | 0.966 |
| CCCC(=O)[O-].[Na+] [Sodium butyrate] | 1.42 | 0.966 | 1.17 | 1.13 | 0.665 | 1.51 |
| O=C(O)c1cc(-c2ccccc2)nc2ccccc12 [Cinchophen] | 1.16 | 1.12 | 1.3 | 1.12 | 1.47 | 0.992 |
| COC(=O)c1cc(OC)c2c(c1-c1c(CO)cc(OC)c3c1OCO3)OCO2 [Bicyclol] | 1.47 | 0.509 | 2.55 | 0.898 | 1.1 | 1.06 |
| CC(C)NCC(O)COc1ccc(COCCOC(C)C)cc1 (stereo not drawn) [Bisoprolol fumarate] | 0.611 | 0.836 | 0.523 | 0.91 | 0.467 | 1.36 |
| O=C(O)CCCCC(CCSCc1ccccc1)SCc1ccccc1 (stereo not drawn) | 0.848 | 0.928 | 1.09 | 0.687 | 0.938 | 0.821 |
| CCNC(=O)[C@@H]1CCCN1C(=O)[C@H](CCCN=C(N)N)NC(=O)[C@H](CC(C)C)NC(=O)[C@@H](C)NC(=O)[C@H](Cc1ccc(O)cc1)NC(=O)[C@H](CO)NC(=O)[C@H](Cc1c[nH]c2ccccc12)NC(=O)[C@H](Cc1cnc[nH]1)NC(=O)[C@@H]1CCC(=O)N1 [Alarelin Acetate] | 0.728 | 1.38 | 0.974 | 2.05 | 1.87 | 1.24 |
| CC(C)=CCC/C(C)=C/CC/C(C)=C/CCC(=O)OC/C=C(\C)CCC=C(C)C [Gefarnate] | 0.868 | 0.898 | 0.637 | 1.09 | 0.64 | 0.606 |
| Nc1ccc(C(=O)O)c(O)c1 [Sodium 4-Aminosalicylate] | 1.34 | 2.62 | 1.27 | 2.47 | 1.02 | 1.43 |
| CC(=O)c1cc([N+](=O)[O-])c(Sc2ccc(F)cc2F)s1 | 0.453 | 0.953 | 0.697 | 0.781 | 2.06 | 1.97 |
| C[n+]1ccccc1/C=N/O [Pralidoxime chloride] | 1.41 | 0.85 | 1.53 | 1.2 | 0.755 | 1.08 |
| C[C@H]1COc2c(C3(N)CC3)c(F)cc3c(=O)c(C(=O)O)cn1c23 [Pazufloxacin mesylate] | 1 | 1.18 | 0.975 | 0.993 | 1.28 | 1.36 |
| CCCc1cc(C)[nH]c(=O)c1CNC(=O)c1cc(-c2ccc(N3CCN(C(C)C)CC3)nc2)cc2c1cnn2C(C)C | 1.57 | 1.62 | 1.42 | 2.34 | 1.03 | 1.18 |
| CC(C)OC(=O)CCC/C=C\C[C@@H]1[C@@H](CC[C@@H](O)CCc2ccccc2)[C@H](O)C[C@@H]1O [Latanoprost] | 1.13 | 0.914 | 0.738 | 1.14 | 0.925 | 1.15 |
| Cc1ccccc1C(=O)Nc1ccc(C(=O)N2CCCC(N(C)C)c3ccccc32)cc1 (stereo not drawn) [Mozavaptan] | 0.843 | 0.928 | 1.17 | 0.813 | 0.445 | 0.913 |
| OCc1c[nH]c2ccccc12 [Indole-3-carbinol] | 1.05 | 1.17 | 0.838 | 0.767 | 0.598 | 1.05 |
| Cc1c(C(=O)Nc2ccc(N3C[C@@H](C)O[C@@H](C)C3)nc2)cccc1-c1ccc(OC(F)(F)F)cc1 [LDE225 (NVP-LDE225.Erismodegib)] | 0.757 | 1.2 | 0.747 | 0.782 | 1.4 | 1.38 |
| CC1(C)CNc2cc(NC(=O)c3cccnc3NCc3ccncc3)ccc21 [Motesanib Diphosphate (AMG-706)] | 1.29 | 1.76 | 1.48 | 1.96 | 1.27 | 1.37 |
| CS(=O)(=O)c1ccc([C@@H](O)[C@@H](CF)NC(=O)C(Cl)Cl)cc1 [Florfenicol] | 1.1 | 0.738 | 0.807 | 1.12 | 0.739 | 0.76 |
| CN[C@@H]1[C@H](O)[C@H](NC)[C@H]2O[C@@]3(O)C(=O)C[C@@H](C)O[C@H]3O[C@@H]2[C@H]1O [Spectinomycin 2HCl] | 1.1 | 0.735 | 0.979 | 1.48 | 0.555 | 0.972 |
| O=C(Nc1ccc(OC(F)(F)F)cc1)c1sccc1NCc1ccnc2ccccc12 | 1.19 | 2.11 | 1.25 | 1.38 | 0.977 | 1.41 |

| Structure (SMILES) | Euclidean distance (786-O) | Euclidean distance (A549) | Euclidean distance (DU145) | Euclidean distance (FB) | Euclidean distance (HEPG2) | Euclidean distance (OVCAR4) |
| --- | --- | --- | --- | --- | --- | --- |
| CC[C@H](Nc1ncnc2[nH]cnc12)c1nc2cccc(F)c2c(=O)n1-c1ccccc1 [CAL-101 (Idelalisib. GS-1101)] | 1.28 | 0.736 | 1.32 | 1.79 | 0.747 | 1.56 |
| CCOc1nc2cccc(C(=O)O)c2n1Cc1ccc(-c2ccccc2-c2nnn[nH]2)cc1 [Candesartan] | 2.07 | 1.74 | 1.69 | 3.34 | 0.856 | 1.84 |
| Cn1c(=O)c(F)c(Nc2ccc(I)cc2F)c2c(=O)n(C[C@@H](O)CO)cnc21 | 3.48 | 2.45 | 3.23 | 4.03 | 2.21 | 2.01 |
| COc1ccc(C[C@H](NC(=O)[C@H](C)NC(=O)CN2CCOCC2)C(=O)N[C@@H](Cc2ccccc2)C(=O)[C@@]2(C)CO2)cc1 | 5.28 | 4.5 | 5.11 | 5.13 | 5.18 | 6.2 |
| CC(C)(C)C#Cc1cc(N(C(=O)[C@H]2CC[C@H](C)CC2)[C@H]2CC[C@H](O)CC2)c(C(=O)O)s1 [VX-222 (VCH-222. Lomibuvir)] | 0.681 | 0.474 | 1.14 | 0.678 | 2.05 | 0.601 |
| C#C[C@]1(O)CC[C@H]2[C@@H]3CCC4=CC(=O)CC[C@@H]4[C@H]3CC[C@@]21CC [Levonorgestrel] | 1.01 | 0.81 | 0.624 | 0.673 | 0.994 | 0.816 |
| C=CC1=C(C(=O)O)N2C(=O)[C@@H](NC(=O)/C(=N\O)c3csc(N)n3)[C@H]2SC1 [Cefdinir] | 0.892 | 0.765 | 2.48 | 1.4 | 1.17 | 0.686 |
| Cc1ncc(C[n+]2csc(CCO)c2C)c(N)n1 [Thiamine HCl (Vitamin B1)] | 1.43 | 0.642 | 0.753 | 0.562 | 1.12 | 1.21 |
| CCCCCc1ccc(C)cc1O [Amylmetacresol] | 0.732 | 0.727 | 0.517 | 0.859 | 0.412 | 0.661 |
| CCOc1ccc2c(-c3cccc(F)c3)nn(CC(=O)N(C)c3ccc4nc(C)oc4c3)c(=O)c2c1 | 1.05 | 0.995 | 1.36 | 0.808 | 0.431 | 0.932 |
| C[C@H](NCc1ccc(OCc2cccc(F)c2)cc1)C(N)=O [Safinamide Mesylate] | 0.672 | 0.63 | 0.559 | 0.645 | 0.55 | 1.14 |
| C[C@H]1C[C@@H]2[C@H]([C@@H](O)C[C@@]3(C)[C@H]2CC[C@]3(O)C(=O)CO)[C@@]2(C)C=CC(=O)C=C12 [Methylprednisolone] | 1.37 | 1.96 | 1.76 | 1.79 | 2.31 | 2.07 |
| CCCCOc1ccc(C(=O)Nc2ccc(F)cc2F)cc1 | 1.45 | 1.45 | 1.14 | 1.28 | 0.872 | 1.5 |
| CCN(CCO)CCCC(C)Nc1ccnc2cc(Cl)ccc12 (stereo not drawn) [Hydroxychloroquine Sulfate] | 3.48 | 3.08 | 2.6 | 5.29 | 2.92 | 3.58 |
| CC(C)n1cnc2c(NCCc3ccc(O)cc3)nc(-c3csc4ccccc34)nc21 [StemRegenin 1 (SR1)] | 0.931 | 1.13 | 1.12 | 1.04 | 1.04 | 0.909 |
| CCn1cc(C(=O)O)c(=O)c2cc(F)c(N3CCNCC3)cc21 [Norfloxacin] | 1.28 | 0.791 | 0.924 | 1.26 | 0.65 | 1.01 |
| CC(C)c1ccc2oc3nc(N)c(C(=O)O)cc3c(=O)c2c1 [Amlexanox] | 0.725 | 0.9 | 0.886 | 0.891 | 0.909 | 0.738 |
| CC1Oc2cc(cnc2N)-c2c(nn(C)c2C#N)CN(C)C(=O)c2ccc(F)cc21 (stereo not drawn) | 0.876 | 1.02 | 1.34 | 1.55 | 2.11 | 1.26 |
| CC1(C)S[C@@H]2[C@H](NC(=O)[C@H](N)c3ccccc3)C(=O)N2[C@H]1C(=O)OCOC(=O)[C@@H]1N2C(=O)C[C@H]2S(=O)(=O)C1(C)C [Sultamicillin] | 1.46 | 0.999 | 0.805 | 1.26 | 0.611 | 1.28 |
| CC[C@H](C)C(=O)O[C@H]1C[C@@H](C)C=C2C=C[C@H](C)[C@H](CC[C@@H]3C[C@@H](O)CC(=O)O3)[C@H]21 [Lovastatin] | 1.17 | 1.61 | 0.903 | 2 | 2.11 | 0.909 |
| O=C1NC(=O)/C(=C/c2ccc(-c3ccc(F)cc3O)o2)S1 | 1.18 | 0.855 | 1.25 | 1.02 | 0.814 | 0.97 |
| CC(C)(C)C(=O)C(Oc1ccc(Cl)cc1)n1ccnc1 (stereo not drawn) [Climbazole] | 0.898 | 0.838 | 0.641 | 1.02 | 0.579 | 1.29 |
| CCCCCCCCCCCCCCCCCC(=O)O [Stearic acid] | 1.24 | 1.11 | 0.794 | 1.08 | 0.463 | 0.768 |
| CC(=O)N(O)CCCCCNC(=O)CCC(=O)N(O)CCCCCNC(=O)CCC(=O)N(O)CCCCCN [Deferoxamine mesylate] | 2.45 | 2.58 | 6.88 | 2.61 | 2.02 | 2.86 |
